Compound activity from PubChem BioAssay.
Sampled rows, rich in hits. Any-hit rate of the full collection: about 3.3%.
Smad3 inh: Smad3/FoxH1 peptide binding inhibitors, primary screen, biochemical, TR-FRET; TR-FRET Smad3/Dy647-FoxH1 peptide binding, europium anti-His; inhibition, % at 25 µM; 88,000 tested, 0.29% active;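 active means compounds that reduce the energy-transfer binding signal between the protein and its labelled peptide by more than half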
Target sequence (P84022 whole entry, looked up): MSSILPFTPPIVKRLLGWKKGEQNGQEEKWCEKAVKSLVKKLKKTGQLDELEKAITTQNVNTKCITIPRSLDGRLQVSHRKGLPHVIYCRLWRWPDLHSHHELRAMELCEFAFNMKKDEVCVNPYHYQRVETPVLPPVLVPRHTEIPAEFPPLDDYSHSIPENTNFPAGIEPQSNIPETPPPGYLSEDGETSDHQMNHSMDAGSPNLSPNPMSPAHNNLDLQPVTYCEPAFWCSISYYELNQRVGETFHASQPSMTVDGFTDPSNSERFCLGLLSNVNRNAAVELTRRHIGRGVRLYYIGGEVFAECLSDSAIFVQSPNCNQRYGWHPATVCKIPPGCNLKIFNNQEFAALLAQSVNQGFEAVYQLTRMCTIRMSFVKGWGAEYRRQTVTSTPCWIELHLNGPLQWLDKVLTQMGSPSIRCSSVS
ERa coact pot: enhancers of ERα–SRC-1 coactivator binding, primary screen, biochemical, TR-FRET, ERα LBD, low estradiol; AID 639, 2007; Estrogen receptor (Homo sapiens), P03372; coactivator binding (% of control), % at 25.6 µM; 86,000 tested, 1.3% active; TR-FRET ERalpha-LBD/SRC-Cy5 coactivator binding, 2 h; 100 = basal binding, no effect; in the data active means activity above about 200%;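 further: binding measured in presence of low estradiol as agonist stimulus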
ERa coact inh: ERα–SRC-1 coactivator interaction inhibitors, primary screen, biochemical, TR-FRET, ERα LBD, estradiol-bound | Estrogen receptor (Homo sapiens), P03372 | TR-FRET ER-alpha LBD / SRC-1 peptide | inhibition, % at 25.6 µM | 86,000 tested, 1.7% active; in the data active means inhibition above about 50%
FAK inh: FAK kinase inhibitors, primary screen, biochemical. biochemical FAK kinase activity assay. inhibition, %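 (tested at 7 µM)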. 97,000 tested, 0.84% active; in the data active means inhibition above about 19%
ERb SRC1 inh: inhibitors of ERβ-SRC1 coactivator interaction, primary screen, biochemical, TR-FRET, ERβ LBD, SRC-1 peptide; 86,000 tested, 1.3% active; Estrogen receptor beta (Homo sapiens), Q92731; TR-FRET ER-beta LBD / SRC1-Cy5 peptide binding; receptor agonist-loaded with 1 µM estradiol; AID 633, 2007; inhibition, % at 25.6 µM;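 active means compounds whose percent inhibition of the receptor-coactivator binding signal exceeds about 50% in the single-dose screen, limit read from the data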
Large screens that a line does not name were inactive; [ ] = remark or other dose.

Cn1cc(Cl)c(C(=O)OCC(=O)Nc2nc(-c3ccc(Br)cc3)cs2)n1	none
O=NN(Cc1ccc(Cl)cc1)[C@@H](C(=O)O)c1ccccc1	none (no result: ERa coact pot, ERa coact inh, FAK inh, ERb SRC1 inh)
C=CCn1c(=O)c2ccccc2n2c(SCc3nnc(-c4ccccc4Br)o3)nnc12	ERa coact inh 52[fluorescence artefact?] (no result: FAK inh)
CCOC(=O)CCC(NC(=O)c1ccc(NCN2C(=O)c3ccccc3C2=O)cc1)C(=O)OCC (stereo not given)	none
OC[C@@H](O)CNc1ncnc2ccccc12	none (no result: ERa coact pot, ERa coact inh, FAK inh, ERb SRC1 inh)
CN(c1ccccc1C(=O)Nc1ccc2c(c1)OCO2)S(C)(=O)=O	ERb SRC1 inh 53.0[fluorescence artefact?]
CN1C(=O)CSc2ccc(NC(=O)N3CCC(N4CCCCC4)CC3)cc21	ERa coact inh 57.8, ERb SRC1 inh 51.3
COc1ccccc1N1CCN(C(=O)c2cc3c(s2)CCC3)CC1	ERa coact inh 64
N=C1C(c2ccccc2)=C(O)C2CCc3ccccc3N12 (stereo not given)	ERa coact inh 57.5[fluorescence artefact?] (no result: FAK inh)
Cc1nc2c(n1C1CCCCC1)C(=O)c1ccccc1C2=O	none (no result: Smad3 inh, ERa coact pot, ERa coact inh, ERb SRC1 inh)
COc1nc(-c2ccccc2)ccc1-c1noc(-c2ccco2)n1	ERa coact pot 229
CN(Cc1ccccc1)C(=O)CSc1nc2ccccc2c(=O)n1Cc1ccco1	none
CSc1ccccc1C(=O)Nc1nccs1	ERa coact inh 76[fluorescence artefact?]
CCOc1cccc(NC(=O)C2CCCN(S(=O)(=O)c3ccc(-n4cnnn4)cc3)C2)c1 (stereo not given)	ERa coact pot 236.9[fluorescence artefact?]
N=c1c(C(=O)NCc2ccco2)cc2c(=O)n3ccccc3nc2n1Cc1ccccc1	none
Cc1cccc(OCC(=O)Nc2ccc(N3CCN(C(=O)c4ccco4)CC3)cc2)c1	none (no result: Smad3 inh, ERa coact pot, ERa coact inh, ERb SRC1 inh)
CC1CC(C)CN(S(=O)(=O)c2ccc(C(=O)Nc3sccc3C(N)=O)cc2)C1 (stereo not given)	ERa coact pot 253[fluorescence artefact?]
CC(=O)C1=C(C)NC(SCC(=O)c2ccc(-c3ccccc3)cc2)=C(C#N)C1c1cccnc1 (stereo not given)	ERa coact pot 355[fluorescence artefact?]
N#Cc1c(/N=C/c2ccco2)oc(-c2ccccc2)c1-c1ccccc1	none
COc1cccc2cc3c(=O)n(-c4ccccc4)nc-3oc12	ERa coact inh 99.2[fluorescence artefact?], ERb SRC1 inh 80.9
N#Cc1c(NC(=O)c2ccncc2)sc2c1CCC2	ERa coact inh 90.8[fluorescence artefact?], ERb SRC1 inh 90.9[fluorescence artefact?]
CCc1nnc(NC(=O)c2ccc(-c3ccc(Cl)cc3)o2)s1	ERa coact pot 274[fluorescence artefact?], ERa coact inh 54[fluorescence artefact?]
CCN(CC)c1cccc(OC2=NS(=O)(=O)c3ccccc32)c1	ERa coact inh 83[fluorescence artefact?]
COC(=O)C1CCN(C(=O)Cc2ccc(Br)cc2)CC1	ERa coact inh 55[fluorescence artefact?], ERb SRC1 inh 66[fluorescence artefact?]
Nc1nc2nc3c(nc2c(=O)[nH]1)CN(c1ccc(C(=O)O)cc1)C3=O	none (no result: ERa coact pot, ERa coact inh, FAK inh, ERb SRC1 inh)
Clc1ccc2c(N3CCC(CCC4CCN(c5ncnc6cc(Cl)ccc56)CC4)CC3)ncnc2c1	none (no result: ERa coact pot, ERa coact inh, FAK inh, ERb SRC1 inh)
NC(N)=N[C@H](CC(=O)O)c1ccccc1	none (no result: ERa coact pot, ERa coact inh, FAK inh, ERb SRC1 inh)
CCS(=O)(=O)N1CCC(C(=O)N2CCc3ccccc3C2)CC1	ERa coact pot 245[fluorescence artefact?]
CCCCCOc1ccc(Br)cc1/C(C)=N/NC1=NCCN1	ERa coact inh 65.9[fluorescence artefact?]
O=C(/C=C/c1ccccc1Cl)NC(=S)Nc1ccccc1C(=O)NC1CCCCC1	none (no result: Smad3 inh, ERa coact pot, ERa coact inh, ERb SRC1 inh)
N#Cc1ccsc1NC(=O)COc1ccc(-c2nnco2)cc1	ERa coact inh 80[fluorescence artefact?] (no result: FAK inh)
CCCCOc1[nH]c2nc(-c3ccco3)n(Cc3ccco3)c(=N)c2c1C#N	none
N=c1c(C(=O)NCc2ccccc2)cc2c(=O)n3ccccc3nc2n1Cc1ccco1	ERa coact inh 71[fluorescence artefact?]
NCC(=O)N[C@H](CO)C(=O)O	none (no result: ERa coact pot, ERa coact inh, FAK inh, ERb SRC1 inh)
N#Cc1ccsc1NC(=O)CSc1nnc(-c2ccccc2)o1	none (no result: Smad3 inh, ERa coact pot, ERa coact inh, ERb SRC1 inh)
CCN(CC)C(=O)CN(C#N)c1nc(OC)nc(N(C)C)n1	none (no result: FAK inh)
Cc1ccc(S(=O)(=O)N(C)c2ccc(OCC(=O)OCc3c(C)noc3C)cc2)cc1	none
O=C1C2=C(Nc3cc([N+](=O)[O-])ccc3N2)O[C@@H]1c1c[nH]c2ccc(COc3ccccc3)cc12	none (no result: ERa coact pot, ERa coact inh, FAK inh, ERb SRC1 inh)
CCN1CCN(Cc2ccccc2NC(=O)Nc2ccc(C)cc2)CC1	none
Cc1ccc(Cl)cc1NC(=O)COC(=O)C1CCCC1	none (no result: FAK inh)
Cc1sc(-c2ccncc2)nc1OC(=O)c1cc(Cl)cc(Cl)c1	ERa coact pot 224
CCCC(c1nnnn1Cc1ccccc1)N1CCC(C(N)=O)CC1 (stereo not given)	none
CCOC(=O)c1cc(CC)sc1NC(=O)c1ccc2c(c1)OCCO2	ERa coact pot 466.1[fluorescence artefact?]
COC(=O)c1ccccc1NC(=O)NCc1ccco1	none
CCOC(=O)c1c(OCC)[nH]c2c1cc(O)c1ccccc12	ERa coact inh 97.4[fluorescence artefact?], ERb SRC1 inh 99.1[fluorescence artefact?]
CC(=O)Nc1nonc1-c1nc2ccccc2n1N(C(C)=O)C(C)=O	ERa coact inh 86[fluorescence artefact?], ERb SRC1 inh 76
COc1ccc(-c2nc(Cn3c(SCc4cccc(F)c4)nc4ccncc43)c(C)o2)cc1OC	ERa coact pot 237 (no result: FAK inh)
COC(=O)c1oc2ccc(Br)cc2c1NC(=O)CCCN1C(=O)c2ccccc2C1=O	ERa coact inh 52.5 (no result: FAK inh)
Cc1ccc(OC2=NS(=O)(=O)c3ccccc32)cc1	none
COc1nc(-c2ccc(Cl)cc2)ccc1-c1noc(-c2ccncc2)n1	ERa coact pot 369[fluorescence artefact?], ERa coact inh 65[fluorescence artefact?]
Cc1cccc(NC(=O)c2cc(-c3ccco3)nc3ccccc23)n1	none
CC1CCC2(CC1)NC(=O)N(CC(=O)c1ccc[nH]1)C2=O (stereo not given)	ERa coact inh 75
COc1ccc(-c2nnc(CSc3nc4ccccc4c(=O)n3C)o2)cc1OC	none
Nc1c(C(=O)NCc2ccccc2)nnn1Cc1ccc(F)cc1	none (no result: FAK inh)
Cc1c(C)c2cc(Cl)c(O)c(CN(C)C)c2oc1=O	none
CC[C@H](C(=O)c1cccs1)C(O)(C(F)(F)F)C(F)(F)F	none (no result: ERa coact pot, ERa coact inh, FAK inh, ERb SRC1 inh)
CN1CCN(C(=O)C2CCC(CNS(=O)(=O)c3cccc4cccnc34)CC2)CC1 (stereo not given)	none
c1ccc(NN(Cc2cnccn2)c2ccccc2)cc1	none (no result: ERa coact pot, ERa coact inh, FAK inh, ERb SRC1 inh)
C[N+]1(CCC[N+]2(C)C[C@@H]3[C@H](C2)[C@@H]2C=C[C@H]3CC2)CCOCC1 (stereo not given in full)	none (no result: ERa coact pot, ERa coact inh, FAK inh, ERb SRC1 inh)
Cc1nn(-c2ccc(Cl)cc2)c2sc(C(=O)N3CCN(c4ccccn4)CC3)cc12	ERa coact pot 452
O=C(Nc1cccc(C(F)(F)F)c1)c1cnc2n(c1=O)CCS2	ERa coact pot 285.1[fluorescence artefact?]
CN(c1ccc(C(=O)NCc2ccc3c(c2)OCO3)cc1)S(C)(=O)=O	ERb SRC1 inh 80.5[fluorescence artefact?]
Cc1cc(=O)oc2cc(OCC(=O)Nc3nnc(C(C)C)s3)ccc12	ERa coact pot 488.4
N[C@@H](CNO)C(=O)O	none (no result: ERa coact pot, ERa coact inh, FAK inh, ERb SRC1 inh)
